Bioassay records as filed in PubChem BioAssay.
Nrf2 activator = activates Nrf2 signaling; AREc32 ARE-luciferase reporter (MCF7-derived line), luminescence, 24 h; Potency, µM (titrated, usually from 46.1 µM), inactives show at the top dose activation, most hits filed as activators; hit rate 0.31% among 410,000; note: potency is the fitted concentration of half-maximal effect; % of control where 0% means no effect; nearly all actives have a fitted effect of over 65% in size
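Luciferase luminescence (Steady-Glo, 30 min at room temperature) served as the read-out of ARE activation in AREc32 cells treated with compounds for 24 hr at 37 deg C.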
A-T KAP1 phos = candidate therapy for ataxia-telangiectasia. Potency, µM (series often up to 57.5 µM), without a hit: at the top dose activation, most hits filed as activators. hit rate 0.19% among 320,000. AID 485349. F2112 A-T fibroblasts, KAP-1 phosphorylation AlphaLISA; neocarzinostatin DNA damage 30 min before lysis; note: potency is the fitted concentration of half-maximal effect; % of control where 0% means no effect; nearly all actives have a fitted effect of over 45% in size
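hTERT-immortalized A-T patient fibroblasts (F2112), 500 cells/well in OPTI-MEM, 1% FBS, got compounds for 60 min, then NCS for 30 min at 37C. Lysates were then assayed for phospho-KAP-1 by AlphaLISA (anti-pKAP1 donor, anti-KAP1 acceptor beads), 6 hr at 25C.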
Nrf2 block = inhibitors of Nrf2 signaling. AID 504444. A549 ARE-Fluc reporter, luciferase luminescence, 18-24 h. Potency, µM (doses to about 46 µM), inactives show at the highest dose activity change, negative = inhibition, most hits filed as inhibitors. hit rate 2.1% among 360,000; note: potency is the fitted concentration of half-maximal effect; % is set by controls: 0 for no effect and ±100 for the full control effect; nearly all actives have a fitted effect of over 60% in size
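Reporter: ARE-Fluc in A549. Exposure: 18-24 h, 37 °C, 5% CO2, 5% FBS OPTI-MEM. Readouts: fluorescent cytotoxicity (CellTiter-Fluor), then luminescent Nrf2 signal after BugLite.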
CCT chaperon mod = changes cytosolic chaperonin activity; purified chaperonin ATPase assay, HTRF ADP detection, 30 min; activity change, % (concentration not given with the values), hits read low; hit rate 0.3% among 360,000; AID 651819; in the data active = activity change below about -30%; note: % is set by controls: 0 for no effect and ±100 for the full control effect
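TRiC (40 or 20 nM final, by batch activity) in 30 mM Tris pH 7.4, 100 mM KCl, 5 mM MgCl2, 1 mM DTT was treated with compound at 76 uM single dose, then 10 uM ATP, 30 min at 37 °C. ADP was read by HTRF Transcreener.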
A549 tox = counter-screen for Nrf2 inhibitors: cytotoxicity in A549 cells; hit rate 0.16% among 390,000; AID 504648; Potency, µM (titrated, usually from 46 µM), for inactives: at the top dose activity change, negative = cytotoxicity, most hits filed as inhibitors; A549 ARE-Fluc cells, CellTiter-Fluor viability, 18-24 h; note: potency is the fitted concentration of half-maximal effect; % is set by controls: 0 for no effect and ±100 for the full control effect
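Cytotoxicity counterscreen: CellTiter-Fluor fluorescence was measured in A549 ARE_Fluc cells after 18-24 h of compound exposure in a concentration series. The subsequent BugLite luminescent read reports ARE-luciferase activity.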
TCR act = activates T cell receptor signaling; primary human leukocytes, anti-CD3, IL-2 HTRF, 48 h; Potency, µM (top dose mostly 9.22 µM), inactives show top-dose activation of IL-2 secretion, usual class: activators; 330,000 tested, under 10 active; AID 504894; note: % of control where 0% means no effect
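Using a-CD3 beads without co-stimulation, primary human leukocytes were exposed to compounds for 48 hr. An HTRF IL-2 kit measured the cytokine, with europium-to-d2 energy transfer producing emission at 665nm upon 320nm excitation.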
Active calls of the source: *; [ ] = another dose, or the depositor's remark. Shown are actives, neighbours in structure and some others; about 2.6% of the full set was active somewhere. Unless noted, calls come from the whole dose curve; as a rule, active = well fitted curve in the direction sought with a large enough effect; inconclusive = small, poorly fitted or top-dose-only effect, or another doubt; inactive = no such curve, though single readings can be large; an effect the other way counts as inactive or inconclusive.

Results for CCOc1ccccc1N(C(=O)c1snc(C(N)=O)c1N)C(C(=O)NCCC(C)C)c1ccco1 (stereo not given) ?
Nrf2 activator: 0.5%; A-T KAP1 phos: 5.8%; Nrf2 block: 25.9µM*; CCT chaperon mod: 0.3; A549 tox: inconclusive; TCR act: 4.0%

Results for CC1(C)CC(=O)C2=C(C1)Oc1nc3ccccc3cc1C2C(C#N)C#N (stereo not given) ?
Nrf2 activator: 7.08µM*; A-T KAP1 phos: 17.6%; Nrf2 block: inconclusive; CCT chaperon mod: 0.7; A549 tox: inconclusive; TCR act: 6.0%

What do the screens show for `COC(=O)C1=C(C)N(Cc2ccccc2)C(=NCc2ccc(OC)cc2)N[C@H]1c1ccc(Br)cc1`?
A-T KAP1 phos: 12.3%

How did O=C(CSc1ccccc1Cl)N1CCOCC1 do in these assays?
Nrf2 activator: -0.4%; A-T KAP1 phos: 6.8%; Nrf2 block: 10.8%; CCT chaperon mod: -0.3; A549 tox: 0.1%; TCR act: -4.3%

What do the screens show for `COc1ccc(OCc2nc3ccccc3n2C(C)C)cc1`?
Nrf2 activator: 5.3%; A-T KAP1 phos: 9.1%; Nrf2 block: 23.1µM*; CCT chaperon mod: -1.4; A549 tox: 0.0%; TCR act: -17.8%

What do the screens show for `CC(C)C(NC(=O)OC(C)(C)C)C(=O)NC(CCC(=O)OCc1ccccc1)C(N)=O` (stereo not given)?
Nrf2 activator: -0.9%; A-T KAP1 phos: -0.7%; Nrf2 block: -10.2%; CCT chaperon mod: -1.2; A549 tox: 1.0%; TCR act: -5.8%

How did CCCNC(=O)c1nnsc1S(=O)(=O)c1ccc(Cl)cc1 do in these assays?
Nrf2 activator: -2.7%; A-T KAP1 phos: 3.2%; Nrf2 block: 23.1µM*; CCT chaperon mod: -2.7; A549 tox: inconclusive; TCR act: 2.8%

How did COC(=O)c1ccc2nc(-c3ccco3)c(Cc3ccccc3C(F)(F)F)n2c1 do in these assays?
Nrf2 activator: inconclusive; CCT chaperon mod: -1.5

How did CC1CCN(C(=O)CN2CCSc3ccc(S(=O)(=O)N(C)C)cc32)CC1 do in these assays?
Nrf2 activator: 0.6%; A549 tox: -14.2%

Results for CCOc1ccc(C(=O)CC(Sc2ccc(C)cc2)C(=O)O)cc1 (stereo not given) ?
Nrf2 activator: 17.8µM*; A-T KAP1 phos: 0.8%; Nrf2 block: -3.4%; CCT chaperon mod: 1.8; A549 tox: 0.0%; TCR act: -0.5%

What do the screens show for `COc1cc(SC)ccc1C(=O)Nc1nc2ccccc2[nH]1`?
Nrf2 activator: -2.1%; A-T KAP1 phos: 9.9%; Nrf2 block: 1.64µM*; CCT chaperon mod: -0.3; A549 tox: -11.7%; TCR act: 5.4%

Results for Oc1ccc(NCc2ccc(OCc3ccccc3Cl)cc2)cc1 ?
Nrf2 activator: 7.94µM*; Nrf2 block: inconclusive; A549 tox: inconclusive

Results for Cc1c(C(=O)N2CCC(C)CC2)sc2ncnc(N(C)c3ccccc3)c12 ?
Nrf2 activator: -0.1%; A-T KAP1 phos: 4.0%; Nrf2 block: 18.4µM*; CCT chaperon mod: -3.1; A549 tox: -8.7%; TCR act: -1.2%[46.1 µM]

How did CC(=O)O/N=C/c1c(N2CCOCC2)n(C)c2ccccc12 do in these assays?
Nrf2 activator: 0.4%; A-T KAP1 phos: 10.6%; Nrf2 block: 6.51µM*; CCT chaperon mod: -0.5; TCR act: -0.8%

What do the screens show for `CCOc1ccc(CNC(=O)C2CCCN(S(=O)(=O)c3ccc4c(c3)CCCC(=O)N4)C2)cc1` (stereo not given)?
Nrf2 activator: -0.8%; Nrf2 block: inconclusive; A549 tox: 8.5%

What do the screens show for `CC1CCC/C(=N\NC(=O)COc2ccccc2Cl)C1` (stereo not given)?
Nrf2 activator: 5.4%; A-T KAP1 phos: -1.0%; Nrf2 block: 10.5%; CCT chaperon mod: 0.3; A549 tox: -1.7%; TCR act: 0.1%[46.1 µM]

What do the screens show for `COc1ccc(/C=N/Nc2ccccn2)cc1OC`?
Nrf2 activator: 2.7%; A-T KAP1 phos: 3.8%; Nrf2 block: 0.3%; CCT chaperon mod: 0.3; A549 tox: -8.1%; TCR act: -3.1%

What do the screens show for `O=C(CCl)N(Cc1cc(=O)[nH]c2ccccc12)c1ccccc1`?
Nrf2 activator: -3.5%; A-T KAP1 phos: 5.3%; Nrf2 block: 23.1µM*; CCT chaperon mod: -3.5; A549 tox: -12.6%; TCR act: 2.7%

How did COC(=O)c1sccc1NC(=O)Nc1ccc(C)c(C)c1 do in these assays?
Nrf2 activator: inconclusive; A-T KAP1 phos: 6.3%; Nrf2 block: inconclusive; CCT chaperon mod: -1.6; A549 tox: -12.3%; TCR act: 0.2%

What do the screens show for `O=C1CCc2cc(S(=O)(=O)Nc3ccc(-c4ccccc4)cc3)ccc2N1`?
Nrf2 block: 11.6µM*; A549 tox: 1.9%

Results for O=C1N/C(=C\c2ccccc2)c2ccccc21 ?
Nrf2 activator: 8.91µM*; A-T KAP1 phos: -0.9%; Nrf2 block: inconclusive; CCT chaperon mod: 1.1; A549 tox: 12.5%[1.84 µM]

Results for O=[N+]([O-])c1ccccc1/C=N/NC1=NCCN1 ?
Nrf2 activator: 0.2%; Nrf2 block: 1.8%; CCT chaperon mod: 0.7; A549 tox: -2.0%; TCR act: -8.0%

What do the screens show for `Cc1ccc(-c2nn3c(C)nnc3c3ccccc23)cc1S(=O)(=O)NC(C)c1ccccc1` (stereo not given)?
Nrf2 activator: 11.8%; A-T KAP1 phos: 1.4%; Nrf2 block: inconclusive; CCT chaperon mod: 0.5; A549 tox: 5.7%; TCR act: -6.8%

Results for CCOC(=O)Cn1c(C2CC(=O)N(c3ccc(C)cc3)C2)nc2ccccc21 (stereo not given) ?
Nrf2 activator: 0.5%; Nrf2 block: 20.6µM*; A549 tox: -13.5%

How did O=C(CCCN1C(=O)/C(=C/c2ccccc2Cl)SC1=S)NNC(=O)c1ccccc1Cl do in these assays?
Nrf2 activator: -2.2%; A-T KAP1 phos: 0.9%; Nrf2 block: 18.4µM*; CCT chaperon mod: -0.4; A549 tox: -10.1%; TCR act: 8.4%[46.1 µM]

Results for O=C(NC1CCCCC1)N(c1ccccc1)c1nnc(-c2cccc([N+](=O)[O-])c2)s1 ?
Nrf2 activator: 3.16µM*; CCT chaperon mod: -0.8

Results for COc1cccc2[nH]c3c(N4CCCCC4)ncnc3c12 ?
Nrf2 activator: 2.3%; A-T KAP1 phos: inconclusive; Nrf2 block: inconclusive; CCT chaperon mod: -2.8; A549 tox: 9.5%; TCR act: 6.6%

Results for CC1=NN(c2ccccc2)C(=O)/C1=C/C=C/c1ccccc1 ?
Nrf2 activator: 11.2µM*; A-T KAP1 phos: 12.3%; Nrf2 block: 3.5%; CCT chaperon mod: -1.1; A549 tox: 6.2%; TCR act: 8.8%[46.1 µM]

What do the screens show for `COCCCNC(=S)N1CCN(c2nc(-c3ccc(F)cc3)cs2)CC1`?
Nrf2 activator: 5.8%; A-T KAP1 phos: 13.2%; Nrf2 block: 14.6µM*; CCT chaperon mod: 0.6; A549 tox: -1.1%; TCR act: 1.9%
